An excerpt weighted towards active compounds, which were near 1.2% of everything screened.
LmPK inh – qHTS Assay for Inhibitors of Leishmania Mexicana Pyruvate Kinase (LmPK); 290,000 compounds, 0.37% hits; Potency, µM (series often up to 57.5 µM), usual class: inhibitors; purified LmPK, Kinase-Glo ATP luminescence, 1 h; AID 1721, 2009; Q27686
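qHTS format; LmPK 0.1 nM; substrates PEP 0.5 mM and ADP 0.1 mM. One-hour room-temperature incubation, then coupled luciferase luminescence; 0.5 nM enzyme wells mark activation.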
Giardia FBPA inh-1 – qHTS Assay for Inhibitors of Fructose-1,6-bisphosphate Aldolase from Giardia Lamblia; A8B2U2; purified Giardia FBPA; Potency, µM (titrated, usually from 59.6 µM), hits mostly inhibitors; 290,000 compounds, 0.71% hits; AID 2451, 2010; further: nearly all actives have a fitted effect of over 55% in size
Target sequence (A8B2U2 whole entry, looked up): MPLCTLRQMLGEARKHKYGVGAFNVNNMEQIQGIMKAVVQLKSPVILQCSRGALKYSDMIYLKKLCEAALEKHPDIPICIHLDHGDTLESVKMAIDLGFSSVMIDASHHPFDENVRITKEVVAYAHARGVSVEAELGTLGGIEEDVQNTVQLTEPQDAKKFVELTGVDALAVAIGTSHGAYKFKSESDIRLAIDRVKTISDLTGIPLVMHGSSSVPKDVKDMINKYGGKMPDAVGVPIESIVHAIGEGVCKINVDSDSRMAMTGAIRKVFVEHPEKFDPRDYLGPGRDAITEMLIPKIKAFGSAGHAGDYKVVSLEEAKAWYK
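Giardia FBPA (40 nM reagent) was preincubated 10 min at RT with compound (up to 57.5 uM final), then substrate plus GAPDH/TPI/NAD/arsenate coupling system with diaphorase/resazurin was added; resorufin fluorescence (525/598 nm) was read after 20 min.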
TbPYK inhibitor – qHTS of Trypanosoma Brucei Inhibitors; TbPYK enzyme, Kinase-Glo Plus ATP luminescence, 45 min; Potency, µM (top dose mostly 76.8 µM), hits mostly inhibitors; 410,000 compounds, 0.12% hits; AID 624173, 2012; further: nearly all actives have a fitted effect of over 50% in size
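Assay buffer: 50 mM TEA pH 7.2, 100 mM KCl, 10 mM MgCl2, 0.05% BSA, 0.01% Tween-20. Pyruvate kinase from T. brucei plus substrate met compound, then ADP (130 uM final). Luminescence was read post 45 min RT.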
AMA1-RON2 inh – qHTS for Inhibitors of AMA1-RON; Towards Development of Antimalarial Drug Lead: Primary Screen; AID 720542, 2013; Plasmodium falciparum AMA1 (3D7) - RON2 peptide interaction; AlphaScreen AMA1-biotinylated RON2 peptide binding; 360,000 compounds, 0.2% hits; Potency, µM (top dose mostly 58.2 µM), hits mostly inhibitors; further: nearly all actives have a fitted effect of over 45% in size
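AMA1 (3D7) with his tag at 25 nM final met compounds first, then biotinylated RON2 peptide at 25 nM; detection used donor plus acceptor beads, 10 µg/mL apiece, read by AlphaScreen after 30 min at room temperature.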
NS1 inh – qHTS Assay for Inhibitors of Influenza NS1 Protein Function; Potency, µM (doses to about 46.1 µM); 270,000 compounds, 0.4% hits; AID 2326, 2010; calls by dose curve; further: actives are rising curves; nearly all actives have a fitted effect of over 50% in size
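OD600 was taken as the measure of yeast growth restored by compound in an NS1-expressing S. cerevisiae strain. Cells had been washed out of glucose medium and diluted 1:100 into galactose -URA medium, pH 6.0.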
Giardia growth – qHTS Assay for Inhibitors of Fructose-1,6-bisphosphate Aldolase from Giardia Lamblia: Giardia lamblia growth inhibition | 1,500 compounds, 5% hits | AID 2785, 2010 | Potency, µM (doses to about 57.5 µM), actives largely listed as inhibitors | Giardia lamblia trophozoite growth inhibition | shares compounds with Giardia FBPA inh-1;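 further: trophozoites exposed to compound for 48 h at 37 °C; nearly all actives have a fitted effect of over 70% in size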
Mammalian tox – qHTS Assay for Inhibitors of Fructose-1,6-bisphosphate Aldolase from Giardia Lamblia: Mammalian cellular toxicity; 1,500 compounds, 4% hits; Potency, µM (doses to about 57.5 µM), actives largely listed as inhibitors; shares compounds with Giardia FBPA inh-1; mammalian cell viability counter-screen, qHTS;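 further: Chinese hamster ovary cells used as mammalian cytotoxicity surrogate; viability measured as cellular ATP by luminescence; compound exposure lasted 48 h before reading; nearly all actives have a fitted effect of over 60% in size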
Giardia FBPA inh-2 – qHTS Assay for Inhibitors of Fructose-1,6-bisphosphate Aldolase from Giardia Lamblia: Primary screen confirmation | purified Giardia aldolase enzyme activity, qHTS | Potency, µM (series often up to 57.5 µM), most hits filed as inhibitors | AID 2787, 2010 | shares compounds with Giardia FBPA inh-1 | 1,500 compounds, 5% hits; further: nearly all actives have a fitted effect of over 45% in size
Rabbit FBPA inh – qHTS Assay for Inhibitors of Fructose-1,6-bisphosphate Aldolase from Giardia Lamblia: Rabbit FBPA Selectivity. shares compounds with Giardia FBPA inh-1. Potency, µM (doses to about 57.5 µM), most hits filed as inhibitors. 1,500 compounds, 4% hits. Rabbit muscle FBPA enzyme inhibition, selectivity counter-screen; further: nearly all actives have a fitted effect of over 60% in size
GAPDH counter – qHTS Assay for Inhibitors of Fructose-1,6-bisphosphate Aldolase from Giardia Lamblia: Coupling assay counterscreen confirmation; shares compounds with Giardia FBPA inh-1; GAPDH coupling enzyme counterscreen, biochemical, qHTS; Potency, µM (series often up to 57.5 µM), actives largely listed as inhibitors; 1,500 compounds, 6% hits; further: nearly all actives have a fitted effect of over 55% in size
Hits are given with their value; [ ] = another dose, or the depositor's remark. Unless noted, the call rests on the fitted dose curve; in most records, active means well fitted curve in the direction sought with a large enough effect; inconclusive means small, poorly fitted or top-dose-only effect, or another doubt; inactive means no such curve, though single readings can be large; an effect the other way counts as inactive or inconclusive.

Results for COc1ccc(NC(=O)C(=O)NCC(c2cccnc2)N2CCc3ccccc3C2)cc1 (stereo unspecified) ?
TbPYK inhibitor: inactive

What do the screens show for `Nc1ccc2nc(CCCCc3nc4ccccc4[nH]3)[nH]c2c1`?
LmPK inh: inactive; Giardia FBPA inh-1: 13µM; TbPYK inhibitor: inactive; AMA1-RON2 inh: inactive; NS1 inh: inactive; Giardia growth: inactive; Mammalian tox: inactive; Giardia FBPA inh-2: inactive; Rabbit FBPA inh: inactive; GAPDH counter: inactive

Results for CC[C@@]1([N+](=O)[O-])C[C@H]2C=C[C@@H]1C2 ?
NS1 inh: inactive

Results for COc1ccccc1OCC#CCN1CCOCC1 ?
LmPK inh: inactive; Giardia FBPA inh-1: 11µM; TbPYK inhibitor: inactive; AMA1-RON2 inh: inactive; NS1 inh: inactive; Giardia growth: inactive[10.4 µM]; Mammalian tox: inactive; Giardia FBPA inh-2: inactive; Rabbit FBPA inh: inactive; GAPDH counter: inactive

Results for N#Cc1c(N)n(-c2cccc(Cl)c2)c2nc3ccccc3nc12 ?
TbPYK inhibitor: inactive

How did Cc1ccc(-c2nnc(Nc3cccc(C(F)(F)F)c3)c3ccccc23)cc1S(=O)(=O)N1CCOCC1 do in these assays?
TbPYK inhibitor: inactive

Results for CCOc1ccc(CNC(=O)c2ccc3c(c2)nc2n3CCOC2)cc1OC ?
TbPYK inhibitor: inactive

How did COc1cc(C(=O)O/N=C2/C=C(C)C(=O)C=C2C)cc(OC)c1OC do in these assays?
LmPK inh: inactive; Giardia FBPA inh-1: 6.3µM; TbPYK inhibitor: inactive; AMA1-RON2 inh: inactive; NS1 inh: inactive; Giardia growth: inactive[10.4 µM]; Mammalian tox: inactive; Giardia FBPA inh-2: 14µM; Rabbit FBPA inh: 6.3µM; GAPDH counter: 3.2µM

Results for Cc1ccc(S(=O)(=O)N2CCN(CCc3ccccc3)CC2)c(C)c1 ?
LmPK inh: inactive; Giardia FBPA inh-1: 20µM; TbPYK inhibitor: inactive; AMA1-RON2 inh: inconclusive; NS1 inh: inactive; Giardia growth: inactive; Mammalian tox: inactive; Giardia FBPA inh-2: inactive; Rabbit FBPA inh: inactive; GAPDH counter: inactive

What do the screens show for `CCC(C)(C)C1CCC(=NNc2nc3ccccc3[nH]2)CC1` (stereo unspecified)?
LmPK inh: inactive; Giardia FBPA inh-1: inactive; TbPYK inhibitor: inactive; AMA1-RON2 inh: inactive; NS1 inh: inactive

How did CC(=O)N1CCC(=NNc2nc3ccccc3[nH]2)CC1 do in these assays?
LmPK inh: inactive; Giardia FBPA inh-1: 18µM; TbPYK inhibitor: inactive; AMA1-RON2 inh: inactive; Giardia growth: inconclusive; Mammalian tox: inactive; Giardia FBPA inh-2: inactive; Rabbit FBPA inh: inactive; GAPDH counter: inactive

Results for CN1CCN(C2=C(NS(=O)(=O)c3cccs3)C(=O)c3ccccc3C2=O)CC1 ?
LmPK inh: inactive; Giardia FBPA inh-1: inconclusive; TbPYK inhibitor: inactive; AMA1-RON2 inh: inactive; NS1 inh: inactive
